From PubChem BioAssay come the findings set out here.

A number with no mark means an inactive call. Activity calls are given as the source filed them. The rule behind the calls is not given here.

The target in the first experiment is L-lactate dehydrogenase (Plasmodium falciparum (isolate CDC / Honduras)) (UniProt Q27743). The experiment can be described thus: PfLDH activity inhibition – cell lysate, 3D7 strain, counter-screen for P. falciparum growth inhibition project (AID 2304).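 Note: 0% = vehicle and 100% = reference inhibitor.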 As to conditions: P. falciparum 3D7 crude extract, LDH APAD/NBT absorbance; at 2 µM; active compounds read high. For orientation: A counterscreen serves to expose hits that act by an unwanted route or on another target.
L-lactate dehydrogenase (Plasmodium falciparum (isolate CDC / Honduras)), sequence (Q27743 whole entry, looked up): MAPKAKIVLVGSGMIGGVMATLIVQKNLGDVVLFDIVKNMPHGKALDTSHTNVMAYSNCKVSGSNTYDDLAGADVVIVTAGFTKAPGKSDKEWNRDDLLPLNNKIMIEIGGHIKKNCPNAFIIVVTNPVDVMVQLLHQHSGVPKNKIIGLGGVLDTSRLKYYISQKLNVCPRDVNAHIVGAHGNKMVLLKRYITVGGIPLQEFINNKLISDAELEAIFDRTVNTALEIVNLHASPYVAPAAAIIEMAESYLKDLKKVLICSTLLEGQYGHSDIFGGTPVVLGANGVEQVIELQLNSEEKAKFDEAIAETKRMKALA
A word on the inhibition: it is the relative decrease from the control value, in per cent. `CC(C)(CNCc1ccc(F)c(F)c1)c1nc(-c2ccc(Cl)c(O)c2)c(-c2ccnc(N)n2)[nH]1`: the inhibition is -4%.
Regarding `CN(C)Cc1ccc(-c2ccc3c(Nc4ccc(Oc5ccccn5)cc4)ccnc3c2)o1`, the inhibition was 1%.
Same read-out and setting: to `COc1ccc(-c2cnc3[nH]cc(-c4ccncc4)c3c2)cc1OC` belongs -2%.

System in another experiment: not listed separately
The experiment is described as follows: inhibition of 3D7 malaria parasite growth – strain 3D7 (AID 2306).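 Note: 0% = DMSO wells and 100% = chloroquine plus artemisinin control wells.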 Particulars: P. falciparum 3D7 erythrocytic growth, LDH absorbance, 72 h; at 2 µM; active compounds read high.
`Cn1c(Nc2cc(C(C)(C)C)on2)nc2cc(Nc3ccnc(Nc4cccc(CS(C)(=O)=O)c4)n3)ccc21`: the growth inhibition was 99% (active).
Same read-out and setting: to `CN(C)CCN(C)Cc1ccc(-c2ccc3c(Nc4ccc(Oc5ccccc5)cc4)ccnc3c2)o1` belongs 100% (active); to `O=C(NCCCN1CCOCC1)c1cccc(Nc2nccc(Nc3ccc(Oc4ccccc4)cc3)n2)c1`, 98% (active).
Still for that read-out and setting: to `COc1ccc(-c2cnc3ccc(NC4CCC(O)CC4)nn23)cn1` (configuration not stated) belongs 98% (active); to `COCCNCc1cccc(-c2ccc3c(Nc4ccc(Oc5ccccc5)cc4)ccnc3c2)c1`, 101% (active).
As to `CC(C)(CNC(=O)[C@H]1CCCN1)c1nc(-c2ccc(Cl)c(O)c2)c(-c2ccncc2)[nH]1`, the growth inhibition is 86% (active).
Same read-out and setting: to `CC(C)(CNCc1ccc(Cl)cc1)c1nc(-c2ccc(Cl)c(O)c2)c(-c2ccncc2)[nH]1` belongs 101% (active).
The same measure, in the same setting: then `Nc1ncc(-c2cn[nH]c2)cc1-c1nc2ncc(Cl)cc2[nH]1`, with 100% (active); and `CN1CCN(Cc2cccc(Nc3nccc(Nc4ccc(Oc5ccccc5)cc4)n3)c2)CC1`, with 97% (active).
With `CC(C)(CNCc1ccc(Cl)c(Cl)c1)c1nc(-c2ccc(Cl)c(O)c2)c(-c2ccncc2)[nH]1`, the growth inhibition is 101% (active).
Consider `O=C(NCCN1CCCCC1)c1ccc(Nc2nccc(Nc3ccc(Oc4ccccc4)cc3)n2)cc1`, for which the growth inhibition was 101% (active).
On the same count and under the same terms, then `COc1cc2nccc(Nc3ccc(Oc4ccccc4)cc3)c2cc1OC`, with 102% (active); and `COc1ccc(CNCC(C)(C)c2nc(-c3ccc(Cl)c(O)c3)c(-c3ccncc3)[nH]2)cc1`, with 101% (active).
In the case of `COCCNCc1ncsc1-c1ccc2c(Nc3cc(O)c(Cl)cc3F)ccnc2c1`, the growth inhibition is 101% (active).
On to `Nc1ncc(-c2cn[nH]c2)cc1-c1nc2ccc(F)cc2[nH]1`, for which the growth inhibition was 101% (active).
For the compound `CC(C)(CNC(=O)C1CCN(Cc2ccoc2)CC1)c1nc(-c2ccc(Cl)c(O)c2)c(-c2ccncc2)[nH]1`, the growth inhibition was 93% (active).
Still for that read-out and setting: then `Cc1ccc(O)cc1Nc1ccnc2cc(-c3cccc(CNCCS(C)(=O)=O)c3)ccc12`, with 99% (active).
On the same count and under the same terms, to `CC(C)(CN)c1nc(-c2ccc(Cl)c(O)c2)c(-c2ccnc(N)n2)[nH]1` belongs 95% (active); to `CN(C)CCNCc1nc(-c2ccc3c(Nc4ccc(Oc5ccccc5)cc4)ccnc3c2)cs1`, 101% (active); to `CNCC(C)(C)c1nc(-c2ccc(Cl)c(O)c2)c(-c2ccncc2)[nH]1`, 98% (active).
For `CC(C)(CNCCOc1ccc(Cl)cc1)c1nc(-c2ccc(Cl)c(O)c2)c(-c2ccnc(N)n2)[nH]1`, the growth inhibition is 97% (active).
Still for that read-out and setting: to `CS(=O)(=O)Nc1cccc(-c2cnc3[nH]cc(-c4cccc(CN)c4)c3c2)c1` belongs 96% (active); to `CN1CCN(c2ccc(Nc3ncc(Cl)c(Nc4cccnc4C(N)=O)n3)cc2)CC1`, 95% (active); to `CNC(=O)c1ccccc1Nc1nc(Nc2ccc(C(=O)O)cc2)ncc1Cl`, 92% (active).
For the compound `CN1CCC=C(C(=O)NCC(C)(C)c2nc(-c3ccc(Cl)c(O)c3)c(-c3ccncc3)[nH]2)C1`, the growth inhibition is 96% (active).
On the same count and under the same terms, then `CC(C)(CNC(=O)C1CCN(CCOc2ccc(Cl)cc2)CC1)c1nc(-c2ccc(Cl)c(O)c2)c(-c2ccncc2)[nH]1`, with 102% (active); and `Oc1cccc(-c2cnc3ccc(NCc4ccc(F)cc4)nn23)c1`, with 91% (active).
Still for that read-out and setting: to `CC(C)(CNC(=O)[C@H]1CCCCN1)c1nc(-c2ccc(Cl)c(O)c2)c(-c2ccncc2)[nH]1` belongs 98% (active); to `CS(=O)(=O)Cc1ccc(Nc2nccc(-c3c(-c4cccc(NC(=O)c5c(F)cccc5F)c4)nn4ncccc34)n2)cc1`, 97% (active); to `O=c1[nH]ccc2nc(N[C@@H]3CCNC3)nc(Nc3ccc4c(c3)S(=O)(=O)CC4)c12`, 100% (active).
On the same count and under the same terms, then `CS(=O)(=O)CCNCc1cccc(-c2ccc3c(Nc4cc(O)c(Cl)cc4F)ccnc3c2)c1`, with 101% (active).
Consider `Cc1cc(F)ccc1-c1nc(Nc2ccncc2)c2ccn(C)c2n1`, for which the growth inhibition is 89% (active).
The same measure, in the same setting: to `CN(C)CCN(C)Cc1nc(-c2ccc3c(Nc4ccc(Oc5ccccc5)cc4)ccnc3c2)cs1` belongs 100% (active).
Still for that read-out and setting: then `COc1ccc(C(=O)NCC(C)(C)c2nc(-c3ccc(Cl)c(O)c3)c(-c3ccncc3)[nH]2)cc1OCCN(C(C)C)C(C)C`, with 102% (active); and `Cc1cccc2[nH]c(-c3cc(-c4cn[nH]c4)cnc3N)nc12`, with 101% (active).
Still for that read-out and setting: to `c1cncc(Oc2ccc(Nc3ccnc4cc(-c5cccc(CNCCN6CCOCC6)c5)ccc34)cc2)c1` belongs 101% (active).
Take `CC(C)(CNCc1ccc(F)c(F)c1)c1nc(-c2ccc(Cl)c(O)c2)c(-c2ccnc(N)n2)[nH]1`: the growth inhibition is 99% (active).
On the same count and under the same terms, then `CN(C)Cc1ccc(-c2ccc3c(Nc4ccc(Oc5ccccn5)cc4)ccnc3c2)o1`, with 101% (active); and `COc1ccc(-c2cnc3[nH]cc(-c4ccncc4)c3c2)cc1OC`, with 98% (active).
